Inconclusive results are not listed. The source made the active and inactive calls. Unless noted, calls follow the shape of the dose curve; as a rule, active = well fitted curve in the direction sought with a large enough effect in the repeat runs; inconclusive = weak or mixed curves; inactive = no such curve, though single readings can be large; an effect the other way counts as inactive or inconclusive.
Assays:
[1] = qHTS assay to identify small molecule agonists of the estrogen receptor alpha (ER-alpha) signaling pathway in the presence of an antagonist - cell viability counter screen (AID 1259386);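 also: cells exposed to compounds for 22 h at 37 °C before the viability read; nearly all actives have a fitted effect of over 30% in size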; also: potency is read from the fitted curve at half-maximal effect
Procedure, shortened: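 Using estrogen-depleted VM7Luc4E2 cells, the 15-concentration compound series was applied together with 10.0nM ICI-182,780 and incubated 22hr at 37C/5% CO2. Cell viability was then scored by CellTiter-Fluor.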

[2] = molecular target: Progesterone receptor (Homo sapiens) (UniProt P06401); experiment: qHTS assay to identify small molecule agonists of the progesterone receptor (PR) signaling pathway (AID 1346784; calls by dose curve; also: nearly all actives have a fitted effect of over 30% in size; also: potency is read from the fitted curve at half-maximal effect)
Procedure, shortened: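 Fluorescence from LiveBLAzer B/G FRET substrate cleavage (2 hr, RT) reported PR activation in PR-UAS-bla HEK 293T cells treated 16 hr at 37C/5% CO2 with compounds; medium contained 2% charcoal-stripped FBS.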

[3] = molecular target: Progesterone receptor (Homo sapiens) (UniProt P06401); experiment: qHTS assay to identify small molecule antagonists of the progesterone receptor (PR) signaling pathway (AID 1346795; active = well fitted inhibition curve with a large enough effect in the signal ratio in the repeat runs, not every such curve was filed as active; the % refers to the signal ratio)
Procedure, shortened: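 Fluorescence intensity measured 2 hr after adding beta-lactamase FRET substrate to PR-UAS-bla HEK293T cells that had been co-treated 16 hr with compound and 1 nM R5020 (final concentration) in 2% charcoal-stripped FBS.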

[4] = qHTS assay to identify small molecule antagonists of the progesterone receptor (PR) signaling pathway - cell viability counter screen (AID 1346798); also: series mostly up to about 92 µM; nearly all actives have a fitted effect of over 50% in size
Procedure, shortened: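 CellTiter-Glo luminescence; PR-UAS-bla HEK293T, 3,000 cells/well; compound + R5020, 16 hr, 37C/5% CO2; 30 min RT before read.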

[5] = qHTS assay to identify small molecule agonists of the progesterone receptor (PR) signaling pathway - cell viability counter screen (AID 1346799; calls by dose curve; also: nearly all actives have a fitted effect of over 45% in size)
Procedure, shortened: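 In parallel with the beta-lactamase readout, cytotoxicity toward PR-UAS-bla HEK293T cells was measured by CellTiter-Glo luminescence following 16 hr compound incubation in 2% charcoal-stripped FBS medium.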

[6] = qHTS assay to identify small molecule antagonists of the TGF-beta/Smad signaling pathway - cell viability counter screen (AID 1346824); also: nearly all actives have a fitted effect of over 50% in size
Procedure, shortened: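 SBE-bla HEK 293T cells were plated overnight at 37 C, then given compounds in DMSO plus TGF-beta1 (added as 0.25 ng/mL solution) for 5 hr. After the bla read, CellTiter-Glo was added to the same wells and luminescence read after 30 min at room temperature.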

[7] = qHTS assay to identify small molecule agonists of the TGF-beta/Smad signaling pathway - cell viability counter screen (AID 1346829); also: top concentration of the series differs between compounds; nearly all actives have a fitted effect of over 45% in size
Procedure, shortened: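 CellTiter-Glo luminescence readout; SBE-bla HEK 293T cells, overnight plating, compound 5 hr at 37 C/5% CO2, then bla substrate 2 hr RT, then CellTiter-Glo 30 min RT.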

[8] = qHTS assay to identify small molecule agonists of the TGF-beta/Smad signaling pathway (AID 1346859; active = well fitted activation curve with a large enough effect in the signal ratio in the repeat runs, not every such curve was filed as active; the % refers to the signal ratio; also: series mostly up to about 77 µM)
Procedure, shortened: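 After overnight seeding, SBE-bla HEK 293T cells are dosed with compounds in DMSO and kept 5 hr at 37 C, 5% CO2. LiveBLAzer-type FRET substrate is then applied for 2 hr at room temperature.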

[9] = molecular target: Thyrotropin-releasing hormone receptor (Homo sapiens) (UniProt P34981); experiment: qHTS assay to identify small molecule antagonists of the thyrotropin-releasing hormone receptor (TRHR) signaling pathway (AID 1346877; active = well fitted inhibition curve with a large enough effect in the repeat runs, not every such curve was filed as active; also: series mostly up to about 51 µM)
Procedure, shortened: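 Calcium signal in dye-loaded TRHR/HEK293 cells; compounds added 5 min before TRH (1 nM final); fluorescence monitored 3 min at 1 s steps.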

[10] = molecular target: Thyrotropin-releasing hormone receptor (Homo sapiens) (UniProt P34981); experiment: qHTS assay to identify small molecule agonists of the thyrotropin-releasing hormone receptor (TRHR) signaling pathway (AID 1346891; calls by dose curve;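 also: HEK293 cells expressing TRHR with calcium dye readout; series mostly up to about 58 µM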)
Procedure, shortened: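 Compounds were tested as agonists at 15 concentrations, in triplicate, on TRHR-Hek293 cells; calcium-sensitive dye fluorescence was recorded for 3 min following addition.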

Measured: Potency

Sequence of Progesterone receptor (Homo sapiens) (P06401 whole entry, looked up): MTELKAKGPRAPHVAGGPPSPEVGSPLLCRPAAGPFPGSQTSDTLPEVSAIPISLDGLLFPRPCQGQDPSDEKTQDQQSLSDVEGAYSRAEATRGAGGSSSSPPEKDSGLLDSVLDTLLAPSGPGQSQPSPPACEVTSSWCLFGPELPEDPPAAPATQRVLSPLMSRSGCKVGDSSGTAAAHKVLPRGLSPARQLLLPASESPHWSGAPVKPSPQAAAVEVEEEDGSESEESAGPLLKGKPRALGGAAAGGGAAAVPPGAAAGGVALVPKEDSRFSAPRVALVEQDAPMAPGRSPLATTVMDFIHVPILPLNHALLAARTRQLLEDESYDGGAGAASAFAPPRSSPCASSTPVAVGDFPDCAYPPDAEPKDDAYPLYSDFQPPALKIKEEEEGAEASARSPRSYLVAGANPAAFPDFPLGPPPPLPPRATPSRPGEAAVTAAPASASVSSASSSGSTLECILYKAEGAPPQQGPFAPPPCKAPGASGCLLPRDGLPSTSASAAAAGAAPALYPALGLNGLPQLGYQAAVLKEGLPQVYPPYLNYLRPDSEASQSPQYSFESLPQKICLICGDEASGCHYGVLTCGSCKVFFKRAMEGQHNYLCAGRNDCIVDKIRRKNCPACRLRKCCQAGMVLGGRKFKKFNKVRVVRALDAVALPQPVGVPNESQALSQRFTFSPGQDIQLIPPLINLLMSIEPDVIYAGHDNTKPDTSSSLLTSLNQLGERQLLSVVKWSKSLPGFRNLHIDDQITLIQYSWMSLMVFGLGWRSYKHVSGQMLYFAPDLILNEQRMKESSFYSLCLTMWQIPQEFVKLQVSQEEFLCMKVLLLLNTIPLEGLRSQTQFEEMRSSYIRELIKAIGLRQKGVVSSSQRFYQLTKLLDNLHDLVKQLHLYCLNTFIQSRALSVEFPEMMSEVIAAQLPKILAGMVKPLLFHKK
Sequence of Thyrotropin-releasing hormone receptor (Homo sapiens) (P34981 whole entry, looked up): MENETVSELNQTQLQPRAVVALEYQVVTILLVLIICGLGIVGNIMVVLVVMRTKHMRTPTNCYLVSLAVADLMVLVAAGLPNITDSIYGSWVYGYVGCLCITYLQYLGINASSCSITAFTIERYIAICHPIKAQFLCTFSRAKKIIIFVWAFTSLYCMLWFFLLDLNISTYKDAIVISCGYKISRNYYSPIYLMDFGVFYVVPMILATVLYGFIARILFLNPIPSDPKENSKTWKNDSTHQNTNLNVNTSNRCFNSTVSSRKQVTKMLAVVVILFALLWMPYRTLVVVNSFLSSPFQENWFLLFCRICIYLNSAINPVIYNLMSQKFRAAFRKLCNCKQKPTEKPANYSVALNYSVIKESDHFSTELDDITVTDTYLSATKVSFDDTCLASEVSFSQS

CN1CC(=O)N/C1=N/C(=O)Nc1cccc(Cl)c1
inactive: [1] | [2] | [3] | [4] | [5] | [6] | [7] | [8] | [9] | [10]

CN(C)[C@@H]1C(=O)C(C(=O)NCN2CCCC2)=C(O)[C@@]2(O)C(=O)C3=C(O)c4c(O)cccc4[C@@](C)(O)C3C[C@@H]12 (some centres not stated)
inactive: [1] | [2] | [3] | [4] | [5] | [6] | [7] | [8] | [9] | [10]

CC(CC=O)CC(C)(C)C (configuration not stated)
inactive: [1] | [2] | [3] | [4] | [5] | [6] | [7] | [8] | [9] | [10]

CC(=O)N[C@H]1[C@H]([C@H](O)[C@H](O)CO)OC(C(=O)O)=C[C@@H]1N=C(N)N
inactive: [1] | [2] | [3] | [4] | [5] | [6] | [7] | [8] | [9] | [10]

CCC(C(=O)NC(=O)NC(C)=O)c1ccccc1 (configuration not stated)
inactive: [1] | [2] | [3] | [4] | [5] | [6] | [7] | [9] | [10]

CC(N)C12CC3CC(CC(C3)C1)C2 (configuration not stated)
inactive: [1] | [2] | [3] | [4] | [5] | [6] | [7] | [8] | [9] | [10]

O=[N+]([O-])c1ccc(/C=N\O)o1
inactive: [1] | [2] | [3] | [4] | [5] | [6] | [7] | [8] | [9] | [10]

COc1cc(C(=O)NCc2ccc(OCCN(C)C)cc2)cc(OC)c1OC
inactive: [1] | [2] | [3] | [4] | [5] | [6] | [7] | [8] | [9] | [10]

CCC(=O)OCc1ccccc1
inactive: [1] | [2] | [3] | [4] | [5] | [6] | [7] | [8] | [9] | [10]

Cc1nc2ccc(CN(C)c3ccc(C(=O)N[C@@H](CCC(=O)O)C(=O)O)s3)cc2c(=O)[nH]1
inactive: [1] | [2] | [3] | [4] | [5] | [6] | [7] | [8] | [9] | [10]

CO[C@@]1(NC(=O)C(C(=O)O)c2ccc(O)cc2)C(=O)N2C(C(=O)O)=C(CSc3nnnn3C)CO[C@@H]21 (some centres not stated)
inactive: [1] | [2] | [3] | [4] | [5] | [6] | [7] | [8] | [9] | [10]

CC(C(=O)O)c1cccc(Oc2ccccc2)c1 (configuration not stated)
inactive: [1] | [2] | [3] | [4] | [5] | [6] | [7] | [8] | [9] | [10]

O=C(O)c1cc(C(=O)O)cc(C(=O)O)c1
inactive: [1] | [2] | [3] | [4] | [5] | [6] | [7] | [8] | [9] | [10]

CCOC(=O)COc1cc(-n2ncc(C(F)(F)F)c(C)c2=O)c(F)cc1Cl
inactive: [1] | [2] | [3] | [4] | [5] | [6] | [7] | [9] | [10]

CCCCS(=O)(=O)N[C@@H](Cc1ccc(OCCCCC2CCNCC2)cc1)C(=O)O
inactive: [1] | [2] | [3] | [4] | [5] | [6] | [7] | [8] | [9] | [10]

COc1cc(C(=O)OC(COCCC(C)C)CN2CCOCC2)cc(OC)c1OC (configuration not stated)
inactive: [1] | [2] | [3] | [4] | [5] | [6] | [7] | [9] | [10]

C=CC(C)(CCC=C(C)C)OC(=O)CC (configuration not stated)
inactive: [1] | [2] | [3] | [4] | [5] | [6] | [7] | [8] | [9] | [10]

CCCC(=O)O[C@]1(C(=O)CC)CC[C@H]2[C@@H]3CCC4=CC(=O)CC[C@]4(C)[C@H]3[C@@H](O)C[C@@]21C
active: [2] 0.0075 µM
inactive: [1] | [3] | [4] | [5] | [6] | [7] | [8] | [9] | [10]

CCCCCCCCCCCCSC
inactive: [1] | [2] | [3] | [4] | [5] | [6] | [7] | [9] | [10]

CC1=CC(=O)[C@H]2C[C@@H]1C2(C)C
inactive: [1] | [2] | [3] | [4] | [5] | [6] | [7] | [8] | [9] | [10]

CCCCCCC1CCC(=O)O1 (configuration not stated)
inactive: [1] | [2] | [3] | [4] | [5] | [6] | [7] | [8] | [9] | [10]

COCCOCC(OC)OC
inactive: [1] | [2] | [3] | [4] | [5] | [6] | [7] | [8] | [9] | [10]

CCCc1nn(C)c2c(=O)[nH]c(-c3cc(S(=O)(=O)N4CCN(C)CC4)ccc3OCC)nc12
inactive: [1] | [3] | [4] | [5] | [6] | [7] | [8] | [9] | [10]
active: [2] 13.3 µM

COc1cc(-c2ccc(=O)[nH]n2)ccc1OC(F)F
inactive: [1] | [2] | [3] | [4] | [5] | [6] | [7] | [8] | [9] | [10]

Cc1coc2ccccc2c1=O
inactive: [1] | [2] | [3] | [4] | [5] | [6] | [7] | [8] | [9] | [10]

FB(F)F
inactive: [1] | [2] | [3] | [4] | [5] | [6] | [7] | [9] | [10]

CNCC(O)c1ccc(O)c(O)c1 (configuration not stated)
inactive: [2] | [3] | [4] | [5] | [6] | [7] | [8] | [9] | [10]
active: [1] 29.8 µM

N[C@H](C(=O)O)[C@@H](O)c1ccc(O)c(O)c1
inactive: [1] | [2] | [3] | [4] | [5] | [6] | [7] | [9] | [10]

NC(=O)N[C@@H](CCC(=O)O)C(=O)O
inactive: [1] | [2] | [3] | [4] | [5] | [6] | [8]

CCOCC(C)O (configuration not stated)
inactive: [1] | [2] | [3] | [4] | [6] | [7] | [8] | [9] | [10]

O=C(CO)[C@@H](O)[C@H](O)[C@H](O)CO
inactive: [1] | [2] | [3] | [4] | [6] | [7] | [8] | [9] | [10]

O=[N+]([O-])c1cncn1CCN1CCOCC1
inactive: [1] | [2] | [3] | [4] | [6] | [7] | [8] | [9] | [10]

C[C@H]1C[C@H]2[C@@H]3CCC4=CC(=O)C=C[C@]4(C)[C@H]3C(=O)C[C@]2(C)[C@@]1(O)C(=O)CO
inactive: [1] | [2] | [3] | [4] | [6] | [7] | [8] | [9] | [10]

— PubChem BioAssay (Tox21)
